# Inconclusive results are not listed. A number with no mark means an inactive call. The call rests on the fitted dose curve.
# Molecular target: Beta-2 adrenergic receptor (Homo sapiens) (UniProt P07550)
# Experiment: Adrenergic beta2 receptor (ADRB2) small molecule agonists, cell-based qHTS assay (AID 1963593)
# Details: CHO-ADRB2 cells, cAMP HTRF, 30 min; series mostly up to 92.4 µM; activation: at the top concentration
# Description: National Center for Advancing Translational Sciences [NCATS]
# Division of Preclinical Innovation [DPI]
# U.S. Environmental Protection Agency [EPA]
# National Institutes of Environmental Health Sciences [NIEHS]
# National Toxicology Program [NTP]
# U.S. Food and Drug Administration [FDA]
# Beta adrenergic receptors (Beta-ARs) belong to the G-protein coupled receptor (GPCR) superfamily, includes three subtypes - beta1, beta2, and beta3. Beta1-AR is the predominant receptor subtype expressed in the heart, and beta2-AR is expressed in the kidney, lung, blood vessel and in the heart, and beta3 is found in the adipocytes. Beta1 and 2 ARs couple to Gs protein and elevate cyclic adenosine mono phosphate (cAMP), which activates protein kinase A and leads to the downstream signaling responsible for the physiological actions. Beta-AR agonists or antagonists are the most prescribed therapeutic agents for heart failure and asthma, and these were one of the first target receptors for the rational drug design. Tox21 10K compound library was screened using the cAMP-Gs dynamic assay (Cisbio Bioassays, Shelton, CT) to identify agonists/antagonists of the Gs-coupled human adrenergic, beta2 receptor (ADRB2) in the CHO-ADRB2 cell line (Codex BioSolutions, Inc. Gaithersburg, MD), which stably over-expresses ADRB2. The principle of cAMP-Gs dynamic assay is based on HTRF technology, which facilitates the fluorescence resonance energy transfer (FRET) between donor Europium cryptate and acceptor d2-labeled cAMP. The cAMP generated within cells competes with the red acceptor, d2-labled cAMP, for binding to the monoclonal anti-cAMP-cryptate (Europium donor). An increase in intracellular cAMP leads to the disruption of FRET signal, and the signal is inversely proportional to the cAMP concentration. Isoproterenol HCl (Sigma-Aldrich, St. Louis, MO) was used as a positive control in the screening.
# Tox21 Assay Protocol Summary:
# CHO-ADRB2 cells were dispensed at 1,000/well in 4uL assay medium into white/solid 1536-well plates (Greiner Bio-One North America Inc., Monroe, NC) using a Multidrop Combi dispenser (ThermoFisher Scientific, Waltham, MA). The assay plates were incubated at 37C and 5% CO2 for an overnight (18-20hr). Then positive control and test compounds dissolved in DMSO were transferred to the assay plates at 23nL using a Pintool station (Wako, San Diego, CA). Following the compound and positive control transfer, 1uL stimulation mix containing 100uM IBMX and 25uM Ro-20-1724 was added to each well of the assay plates using BioRAPTR Flying Reagent Dispenser (FRD, Beckman Coulter, Brea, CA). The assay plates were incubated at room temperature for 0.5hr. Then 2.5ul each d2-labled cAMP and anti-cAMP-cryptate solutions were added separately to each well of the assay plates using an FRD and the assay plates were incubated at room temperature for 1hr.
# On the % scale 0 is the no-effect control and ±100 the full control effect.
# Chain of Beta-2 adrenergic receptor (Homo sapiens) (P07550 whole entry, looked up): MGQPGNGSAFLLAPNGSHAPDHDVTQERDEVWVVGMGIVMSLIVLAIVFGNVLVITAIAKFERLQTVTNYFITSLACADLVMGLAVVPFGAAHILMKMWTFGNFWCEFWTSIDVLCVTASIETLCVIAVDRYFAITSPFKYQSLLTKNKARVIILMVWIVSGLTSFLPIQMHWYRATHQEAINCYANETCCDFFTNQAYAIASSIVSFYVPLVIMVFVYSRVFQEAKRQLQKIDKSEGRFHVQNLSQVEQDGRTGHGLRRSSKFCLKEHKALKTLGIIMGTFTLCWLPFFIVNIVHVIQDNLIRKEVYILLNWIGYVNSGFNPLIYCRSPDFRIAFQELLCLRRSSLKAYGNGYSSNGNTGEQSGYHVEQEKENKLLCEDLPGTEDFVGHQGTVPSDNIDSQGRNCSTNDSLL
row,Compound,activation
1,COC(C)(C)CC(C)=O,-12.1%
2,CCCC(=O)O[C@]1(C(=O)CCl)[C@@H](C)C[C@H]2[C@@H]3CCC4=CC(=O)C=C[C@]4(C)[C@@]3(F)C(=O)C[C@@]21C,-44.3% [at 42.5 µM]
3,CCOC(=O)CC(=O)c1ccccc1,3.06%
4,CC1=CC=C(C(C)C)CC1,2.17%
5,CCC(CC)CO,1.15%
6,CC(=O)Oc1ccc([N+](=O)[O-])cc1CCl,11.9%
7,CCCCCCOC(=O)CCCCCCCC(=O)OCCCCCC,-2.32%
8,CO,2.6%
9,CC(C)COC(=O)C(C)C,15.2%
10,O=C(O)C(=O)Cc1ccccc1,5.66%
11,CCCCCC,0.7%
12,c1ccc(-c2ccc(-c3ccccc3)cc2)cc1,7.35% [at 19 µM]
13,CC(=O)/C=C/C=C1/C2CCC(C2)C1(C)C (stereo not given),5.03% [at 42.5 µM]
14,CC(C)(C)C(O)/C=C/c1ccc2c(c1)OCO2 (stereo not given),0.762% [at 42.5 µM]
15,CC1=C(O)C(=O)CO1,-27.8%
16,Cc1nc(-c2ccccn2)ncc1C(=O)Nn1cc(C)c2cc(F)ccc21,9.88%
17,CCC(=O)/C=C/c1ccc(OC)cc1,-12.3%
18,COC(C)CCO (stereo not given),4.38%
19,CCCCCCNC(=O)n1cc(F)c(=O)[nH]c1=O,0.947% [at 42.5 µM]
20,O=C(O)COC(=O)Cc1ccccc1Nc1c(Cl)cccc1Cl,4.28% [at 42.5 µM]

row,Compound,activation
1,CC(=O)NNC(C)=O,0.981%
2,O=C=NC1CCC(CC2CCC(N=C=O)CC2)CC1 (stereo not given),23.9%
3,O=C1NC2CCCCN2C12CCN(CCCN1c3ccccc3CCc3ccc(Cl)cc31)CC2 (stereo not given),-6.36% [at 42.5 µM]
4,C=C(C)C(=O)OCCOCCOC(=O)C(=C)C,-8.82%
5,CC(C)(C)CC(C)(C)c1ccc(O)c(Cc2ccc(Cl)cc2Cl)c1,13.1% [at 42.5 µM]
6,CCCCCCCCCc1ccc(OCCOCCO)cc1,2.9% [at 42.5 µM]
7,CC[C@H](C)C(=O)O[C@H]1C[C@H](O)C=C2C=C[C@H](C)[C@H](CC[C@@H](O)C[C@@H](O)CC(=O)O)[C@H]21,-43%
8,Nc1ccn([C@@H]2O[C@H](CO)[C@@H](O)C2O)c(=O)n1 (stereo not given in full),5.25%
9,CCCCCCCCn1sc(Cl)c(Cl)c1=O,39.9%
10,O=C(NN1CCCC1)NS(=O)(=O)c1ccc(Cl)cc1,-2.39% [at 42.5 µM]
11,CC(C)n1c(/C=C/[C@@H](O)C[C@@H](O)CC(=O)O)c(-c2ccc(F)cc2)c2ccccc21,15.6% [at 42.5 µM]
12,NNC(=O)CP(=O)(c1ccccc1)c1ccccc1,2.51% [at 42.5 µM]
13,CNc1ncnc2nc[nH]c12,9.6%
14,O=C(c1ccccc1)c1ccc(O)cc1O,3.12%
15,c1ccc(-c2nc[nH]c2-c2ccccc2)cc1,-33.3% [at 42.5 µM]
16,COc1cc(C(C)(C)C)c(O)c(C(C)(C)C)c1,11.6%
17,COC1=C(OC)C(=O)C(CCCCCCCCCCO)=C(C)C1=O,3.08% [at 42.5 µM]
18,Cc1ccc2c(c1)CCCN2,-0.416%
19,CCC1Nc2cc(Cl)c(S(N)(=O)=O)cc2S(=O)(=O)N1 (stereo not given),5.57% [at 42.5 µM]
20,CCc1ccc2c(c1)C(=O)c1ccccc1C2=O,42.2%
